IDE exosite FP – insulin-degrading enzyme (human) exo-site inhibition; z-score at 20 µM; purified IDE, FL-6b probe fluorescence polarization; stronger effect = lower value; AID 1259349; actives 6.3% (n = 17,000);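 active = z-score of -3 or lower, meaning strong loss of probe binding signal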;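 also: His-tagged human IDE residues 42-1019 made in E. coli with 30 nM FL-6b probe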
Large screens that a line does not name were inactive; ! = not confirmed by another sample. The entries come from a sample that favours hits as a whole.

O=C(Nc1cc(F)ccc1F)N1CC(=O)N2[C@H](CO)[C@@H](c3ccc(-c4cccnc4)cc3)[C@H]2C1	none
CN(C)CC(=O)N1C[C@@H]2N[C@H](C1)C2c1ccc(C2=CCCCC2)cc1 (some centres undefined)	none
N#C[C@@H]1[C@@H](c2ccccc2)[C@@H](CO)N1C(=O)c1ccc2c(c1)OCO2	none
COCCNC(=O)C[C@H]1CC[C@H]2[C@@H](COC[C@@H](O)CN2C(=O)c2cc(Cl)cc(Cl)c2)O1	none
Cc1cccc(-c2ccc([C@@H]3[C@@H](CO)N4C(=O)CN(C(=O)Cc5ccccn5)C[C@H]34)cc2)c1	IDE exosite FP -5.7
COC(=O)c1ccc(CN2CC(=O)N3[C@H](CO)[C@@H](c4ccc(Br)cc4)[C@@H]3C2)cc1	IDE exosite FP -3.5
O=C(c1ccncc1)N1CC(=O)N2[C@H](CO)[C@@H](c3ccc(-c4cccnc4)cc3)[C@@H]2C1	none
CN(C)C(=O)c1cccc(-c2ccc(C3[C@@H]4CN(Cc5nccs5)C[C@H]3N4)cc2)c1 (some centres undefined)	IDE exosite FP -3.25!
Cc1cccc(-c2ccc([C@@H]3[C@@H](CO)N4C(=O)CN(C(=O)c5ccccc5)C[C@H]34)cc2)c1	none
OC[C@H]1[C@H](c2ccc(-c3ccccc3)cc2)[C@@H]2CN(Cc3cncnc3)CCCCN12	none
C[C@@H]1CC=CCCNC(=O)[C@@H](Cc2ccccc2)N(C)C(=O)c2ccccc2O1 (mixture of isomers)	none
COCC(=O)N1[C@H](C#N)[C@@H](c2ccccc2-c2cccc(F)c2)[C@H]1CO	none
Cc1ccc(-c2ccccc2[C@@H]2[C@@H](C#N)N(C(=O)Cc3cccnc3)[C@@H]2CO)cc1	none
COc1cccc(-c2ccc([C@@H]3[C@@H](CO)N4C(=O)CN(C(=O)c5cccnc5)C[C@H]34)cc2)c1	none
CN(C)C(=O)c1cccc(-c2ccc(C3[C@H]4CNC[C@@H]3N4Cc3nccs3)cc2)c1 (some centres undefined)	none
O=C(NC1CCCC1)N1CC(=O)N2[C@@H](CO)[C@H](c3ccc(-c4ccc(F)cc4)cc3)[C@@H]2C1	none
O=C(C[C@@H]1C[C@@H]2c3cc(NS(=O)(=O)c4ccc(F)cc4)ccc3O[C@@H]2[C@@H](CO)O1)N1CCc2ccccc2C1	none
COc1ccc(-c2ccc([C@@H]3[C@H](CO)N4C(=O)CNC[C@@H]34)cc2)cc1	none
O=C(C[C@@H]1CC[C@H]2[C@@H](COC[C@@H](O)CN2Cc2cc(F)ccc2F)O1)NCc1ccc(Oc2ccccc2)cc1	none
O=C(Nc1ccc(F)cc1)N1CC(=O)N2[C@H](CO)[C@@H](c3ccc(C#Cc4cccnc4)cc3)[C@@H]2C1	none
COc1ccccc1-c1ccc(C2[C@@H]3CN(C(=O)c4cccnc4)C[C@H]2N3)cc1 (some centres undefined)	IDE exosite FP -14!
O=C(Nc1cccc(F)c1)N1CC(=O)N2[C@H](CO)[C@H](c3ccc(-c4cccc(F)c4)cc3)[C@H]2C1	none
COc1ccc(C#Cc2ccc([C@@H]3[C@H](CO)N4C(=O)CN(C(=O)c5ccc(F)cc5)C[C@@H]34)cc2)cc1	none
O=C(c1cccc(F)c1)N1CC(=O)N2[C@@H](CO)[C@@H](c3ccc(-c4cccnc4)cc3)[C@@H]2C1	none
O=C(O)[C@@H]1[C@@H](CO)[C@@H]2Cn3c(ccc(/C=C/c4ccccc4)c3=O)[C@@H]2N1Cc1ccc2c(c1)OCO2	none
COc1ccc(-c2ccc([C@H]3[C@H](CO)N4C(=O)CN(C(=O)NC(C)C)C[C@@H]34)cc2)cc1	IDE exosite FP -3.8
CC(=O)N1CCCCN2[C@H](CO)[C@H](c3ccc(-c4ccc(C)cc4)cc3)[C@@H]2C1	none
CS(=O)(=O)N1CC(=O)N2[C@H](CO)[C@@H](c3ccc(C#CC4CCCC4)cc3)[C@H]2C1	none
CC(=O)N1[C@H](C(=O)NCc2ccccc2Cl)[C@@H](CO)[C@@H]2Cn3c(ccc(-c4cncnc4)c3=O)[C@@H]21	none
CCS(=O)(=O)N1CC2(CN(C)[C@H](CO)c3c2c2ccc(OC)cc2n3C)C1	none
O=C(c1cnccn1)N1CC(=O)N2[C@H](CO)[C@@H](c3ccc(-c4ccccc4)cc3)[C@@H]2C1	none
C/C=C/c1ccccc1[C@@H]1[C@H](C#N)N(C(=O)Cc2ccccn2)[C@H]1CO	none
O=S(=O)(Cc1ccccc1)N1CCCCN2[C@H](CO)[C@@H](c3ccc(C#Cc4ccccc4)cc3)[C@H]2C1	none
O=C(C1CCC1)N1CC(=O)N2[C@H](CO)[C@@H](c3ccc(-c4cccnc4)cc3)[C@H]2C1	none
COc1ccc(C#Cc2ccc([C@@H]3[C@H]4CN(C(=O)c5ccncc5)CC(=O)N4[C@H]3CO)cc2)cc1	none
COc1ccccc1CN1C[C@@H]2N[C@H](C1)C2c1ccc(-c2ccc(C#N)cc2)cc1 (some centres undefined)	none
COc1ccccc1S(=O)(=O)N(C)C[C@H]1OCc2ccccc2-c2ccccc2C(=O)N([C@H](C)CO)C[C@@H]1C	none
O=C(NC[C@H]1[C@@H](c2ccccc2)[C@@H](CO)N1CC1CCCC1)C1CC1	none

High-throughput results: PubChem BioAssay, Broad Institute
